Source: PubChem BioAssay (EPA / NIEHS)
Calls of active or inactive are those of the source. Rule for the calls: active = hit-call score of the fitted dose curve at least 0.9, where 1 is the maximum; inactive = score below 0.9.

Tests used:
Details in all cases: mRNA level, 48 h; actives raise or lower the signal
[1] = read-out: MicroRNA 122 (MIR122), gene 406906; test: LTEA_HepaRG_MIR122: Life Technologies and Expression Analysis (LTEA) Assay for MicroRNA 122 (MIR122) using HepaRG (AID 2283516); note: the transcript read is the microRNA miR-122
In short: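 Differentiated human HepaRG cells in serum-free induction medium exposed 48 h to 8 half-log concentrations from 100 uM in 0.5% DMSO, duplicate. MIR122 quantified by Fluidigm TaqMan qRT-PCR, normalised to ACTB, GAPDH, POLR2A; fold change fitted bidirectionally versus DMSO.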

[2] = read-out: matrix metalloproteinase-10 (MMP10), MMP10 (gene 4319); test: LTEA_HepaRG_MMP10: Life Technologies and Expression Analysis (LTEA) Assay for matrix metalloproteinase-10 (MMP10) using HepaRG (AID 2283517)
In short: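 HepaRG, collagen I, ~100,000 cells/well; serum-free induction medium; 48 h exposure, duplicate, 8-pt half-log to 100 uM, 0.5% DMSO. Readout: TaqMan qRT-PCR, normalized to ACTB/GAPDH/POLR2A; bidirectional fit vs DMSO.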

MYC, MYC (gene 4609) = test: LTEA_HepaRG_MYC: Life Technologies and Expression Analysis (LTEA) Assay for MYC using HepaRG (AID 2283518)
In short: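 Expression changes were scored by TaqMan qRT-PCR with ACTB, GAPDH and POLR2A normalization. Cultures in serum-free induction medium received duplicate 8-point concentration series, highest 100 uM, for 48 h; DMSO (0.5%) served as baseline.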

[3] = read-out: matrix metalloproteinase-3 (MMP3), MMP3 (gene 4314); test: LTEA_HepaRG_MMP3: Life Technologies and Expression Analysis (LTEA) Assay for matrix metalloproteinase-3 (MMP3) using HepaRG (AID 2283519)
In short: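 Differentiated human HepaRG cells, plated 48 h on collagen I, were exposed in duplicate for 48 h in serum-free induction medium to eight half-log concentrations up to 100 uM in 0.5% DMSO. MMP3 mRNA was quantified by TaqMan qRT-PCR, normalised to ACTB, GAPDH and POLR2A.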

[4] = read-out: Paternally Expressed 10 (PEG10), PEG10 (gene 23089); test: LTEA_HepaRG_PEG10: Life Technologies and Expression Analysis (LTEA) Assay for Paternally Expressed 10 (PEG10) using HepaRG (AID 2283520)
In short: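 Differentiated HepaRG cells exposed 48 h in serum-free induction medium to eight half-log concentrations topping at 100 uM, 0.5% DMSO, in duplicate. PEG10 mRNA quantified by TaqMan qRT-PCR, normalized to ACTB, GAPDH and POLR2A; bidirectional fit versus DMSO.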

[5] = read-out: Nuclear factor NF-kappa-B p105 subunit (Homo sapiens) (UniProt P19838); test: LTEA_HepaRG_NFKB1: Life Technologies and Expression Analysis (LTEA) Assay for Nuclear Factor Kappa B Subunit 1 (NFKB1) using HepaRG (AID 2283521);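 note: TaqMan qRT-PCR transcript normalised to ACTB GAPDH and POLR2A housekeeping genes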
In short: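 Differentiated human HepaRG cells were exposed for 48 h in serum-free induction medium to eight concentrations (top 100 uM, half-log steps, 0.5% DMSO), in duplicate. NFKB1 mRNA was measured by TaqMan qRT-PCR, normalized to ACTB/GAPDH/POLR2A, and fitted bidirectionally against DMSO.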

[6] = read-out: Protein phosphatase 2A (PPP2R4), PTPA (gene 5524); test: LTEA_HepaRG_PPP2R4: Life Technologies and Expression Analysis (LTEA) Assay for Protein phosphatase 2A (PPP2R4) using HepaRG (AID 2283522)
In short: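 Differentiated human HepaRG cells in serum-free induction medium were exposed 48 h to 8 concentrations (top 100 µM, half-log steps, duplicate) in 0.5% DMSO. PPP2R4 mRNA was measured by TaqMan qRT-PCR, normalised to ACTB, GAPDH and POLR2A, and fitted bidirectionally versus DMSO.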

[7] = read-out: Phosphatase and tensin (PTEN), PTEN (gene 5728); test: LTEA_HepaRG_PTEN: Life Technologies and Expression Analysis (LTEA) Assay for Phosphatase and tensin (PTEN) using HepaRG (AID 2283523)
In short: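 Differentiated human HepaRG cells, plated 48 h then switched to serum-free induction medium, were exposed in duplicate for 48 h to eight half-log concentrations up to 100 uM in 0.5% DMSO. PTEN mRNA measured by TaqMan qRT-PCR, normalized to ACTB/GAPDH/POLR2A, bidirectional fit versus DMSO.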

[8] = read-out: solute carrier (SLC22A1), SLC22A1 (gene 6580); test: LTEA_HepaRG_SLC22A1: Life Technologies and Expression Analysis (LTEA) Assay for solute carrier (SLC22A1) using HepaRG (AID 2283524)
In short: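 Human HepaRG cells were plated 48 h, switched to serum-free induction medium, then exposed in duplicate for 48 h to 8-point half-log series from 100 uM in 0.5% DMSO. SLC22A1 mRNA measured by qRT-PCR, normalized to ACTB/GAPDH/POLR2A, fitted bidirectionally versus DMSO.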

[9] = read-out: Pyruvate Dehydrogenase Kinase 4 (PDK4), PDK4 (gene 5166); test: LTEA_HepaRG_PDK4: Life Technologies and Expression Analysis (LTEA) Assay for Pyruvate Dehydrogenase Kinase 4 (PDK4) using HepaRG (AID 2283525)
In short: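 Differentiated human HepaRG cells, pre-cultured 48 h, were exposed in duplicate for 48 h in serum-free induction medium to eight half-log concentrations up to 100 uM in 0.5% DMSO. PDK4 mRNA was quantified by qRT-PCR, normalized to ACTB, GAPDH and POLR2A, bidirectional fitting versus DMSO.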

[10] = read-out: NAD(P)H dehydrogenase [quinone] 1 (NQO1), NQO1 (gene 1728); test: LTEA_HepaRG_NQO1: Life Technologies and Expression Analysis (LTEA) Assay for NAD(P)H dehydrogenase [quinone] 1 (NQO1) using HepaRG (AID 2283526)
In short: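 Differentiated human HepaRG cells in serum-free induction medium, dosed in duplicate for 48 h at 8 half-log concentrations up to 100 uM in 0.5% DMSO. NQO1 mRNA by qRT-PCR normalized to ACTB, GAPDH, POLR2A; bidirectional fit versus DMSO baseline.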

[11] = read-out: Nuclear factor erythroid 2-related factor 2 (Homo sapiens) (UniProt Q16236); test: LTEA_HepaRG_NFE2L2: Life Technologies and Expression Analysis (LTEA) Assay for Nuclear factor erythroid 2-related factor 2 (NFE2L2) Transcription Factor using HepaRG (AID 2283527)
In short: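 Differentiated human HepaRG cells in serum-free induction medium were exposed for 48 h to eight concentrations (top 100 uM, half-log dilutions, 0.5% DMSO), in duplicate. NFE2L2 mRNA was quantified by TaqMan qRT-PCR, normalized to ACTB, GAPDH and POLR2A, with bidirectional fitting versus DMSO.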

[12] = read-out: succinate dehydrogenase complex iron sulfur subunit B (SDHB), SDHB (gene 6390); test: LTEA_HepaRG_SDHB: Life Technologies and Expression Analysis (LTEA) Assay for succinate dehydrogenase complex iron sulfur subunit B (SDHB) using HepaRG (AID 2283528)
In short: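 HepaRG, 48 h exposure, 8-pt half-log series from 100 uM in 0.5% DMSO, duplicates. Readout: SDHB mRNA by Fluidigm qRT-PCR vs housekeeping genes; bidirectional fit relative to DMSO.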

[13] = read-out: Signal transducer and activator of transcription 3 (Homo sapiens) (UniProt P40763); test: LTEA_HepaRG_STAT3: Life Technologies and Expression Analysis (LTEA) Assay for Signal transducer and activator of transcription (STAT3) using HepaRG (AID 2283529)
In short: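 Differentiated human HepaRG cells in serum-free induction medium were exposed in duplicate for 48 h to eight half-log concentrations up to 100 uM in 0.5% DMSO. STAT3 mRNA was quantified by TaqMan qRT-PCR, normalized to ACTB, GAPDH and POLR2A, and fitted bidirectionally against DMSO.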

[14] = read-out: solute carrier (SLCO1B1), SLCO1B1 (gene 10599); test: LTEA_HepaRG_SLCO1B1: Life Technologies and Expression Analysis (LTEA) Assay for solute carrier (SLCO1B1) using HepaRG (AID 2283530)
In short: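 Human HepaRG cultures treated for 48 h with an eight-concentration half-log series topping at 100 uM; SLCO1B1 measured by qRT-PCR and fitted bidirectionally relative to DMSO.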

[15] = read-out: sulfotransferase 2A1 (SULT2A1), SULT2A1 (gene 6822); test: LTEA_HepaRG_SULT2A1: Life Technologies and Expression Analysis (LTEA) Assay for sulfotransferase 2A1 (SULT2A1) using HepaRG (AID 2283531)
In short: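 Gene-expression endpoint in a human liver cell line: SULT2A1 mRNA change after 48 h chemical treatment, curves fitted in both directions relative to 0.5% DMSO vehicle. Concentrations spanned eight half-log steps from 100 uM.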

[16] = read-out: Transforming Growth Factor (TGFA), TGFA (gene 7039); test: LTEA_HepaRG_TGFA: Life Technologies and Expression Analysis (LTEA) Assay for Transforming Growth Factor (TGFA) using HepaRG (AID 2283532)
In short: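 Differentiated human HepaRG cells, plated 48 h then switched to serum-free induction medium, were exposed in duplicate for 48 h to 8-point half-log series from 100 uM in 0.5% DMSO. TGFA mRNA measured by qRT-PCR, normalized to ACTB/GAPDH/POLR2A, bidirectional fit versus DMSO.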

[17] = read-out: Transforming Growth Factor (TGFB1), TGFB1 (gene 7040); test: LTEA_HepaRG_TGFB1: Life Technologies and Expression Analysis (LTEA) Assay for Transforming Growth Factor (TGFB1) Transporter using HepaRG (AID 2283533)
In short: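 Eight-point concentration-response (max 100 uM, half-log) in HepaRG under serum-free induction conditions, 48 h. TGFB1 mRNA by qRT-PCR, housekeeping-normalized.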

TIMP1, TIMP1 (gene 7076) = test: LTEA_HepaRG_TIMP1: Life Technologies and Expression Analysis (LTEA) Assay for TIMP1 using HepaRG (AID 2283534);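 note: TaqMan qRT-PCR signal normalized to ACTB GAPDH and POLR2A housekeeping genes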
In short: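 TIMP1 induction or repression in HepaRG cells after 48 h chemical exposure (eight concentrations, highest 100 uM), assessed by normalized qRT-PCR with bidirectional fitting to DMSO controls.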

[18] = read-out: Tumor necrosis factor receptor 1 (TNFRSF1A), TNFRSF1A (gene 7132); test: LTEA_HepaRG_TNFRSF1A: Life Technologies and Expression Analysis (LTEA) Assay for Tumor necrosis factor receptor 1 (TNFRSF1A) using HepaRG (AID 2283535)
In short: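 Assay uses 48 h chemical treatment of differentiated HepaRG monolayers, tested in duplicate at eight concentrations from 100 uM downward in 0.5% DMSO. mRNA is normalized to ACTB, GAPDH and POLR2A, with induction or suppression fitted relative to vehicle.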

Measured: AC50

Sequence of Nuclear factor erythroid 2-related factor 2 (Homo sapiens) (Q16236 whole entry, looked up): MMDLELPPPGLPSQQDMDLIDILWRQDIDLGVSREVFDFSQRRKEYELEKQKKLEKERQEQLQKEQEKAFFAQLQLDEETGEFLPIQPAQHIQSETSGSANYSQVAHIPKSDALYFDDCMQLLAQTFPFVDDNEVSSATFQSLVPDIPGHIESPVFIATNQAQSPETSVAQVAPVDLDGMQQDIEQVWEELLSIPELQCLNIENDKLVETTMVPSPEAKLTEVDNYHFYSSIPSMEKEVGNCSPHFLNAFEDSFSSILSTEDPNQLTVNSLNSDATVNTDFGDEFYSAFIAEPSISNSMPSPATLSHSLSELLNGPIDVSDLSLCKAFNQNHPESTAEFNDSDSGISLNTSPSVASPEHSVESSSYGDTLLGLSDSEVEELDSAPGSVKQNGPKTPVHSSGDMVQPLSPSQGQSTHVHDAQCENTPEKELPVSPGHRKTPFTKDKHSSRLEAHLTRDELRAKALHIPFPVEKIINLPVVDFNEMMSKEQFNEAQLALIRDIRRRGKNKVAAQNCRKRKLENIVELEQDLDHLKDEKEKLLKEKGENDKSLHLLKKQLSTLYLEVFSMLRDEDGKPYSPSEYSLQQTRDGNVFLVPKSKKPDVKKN
Sequence of Nuclear factor NF-kappa-B p105 subunit (Homo sapiens) (P19838 whole entry, looked up): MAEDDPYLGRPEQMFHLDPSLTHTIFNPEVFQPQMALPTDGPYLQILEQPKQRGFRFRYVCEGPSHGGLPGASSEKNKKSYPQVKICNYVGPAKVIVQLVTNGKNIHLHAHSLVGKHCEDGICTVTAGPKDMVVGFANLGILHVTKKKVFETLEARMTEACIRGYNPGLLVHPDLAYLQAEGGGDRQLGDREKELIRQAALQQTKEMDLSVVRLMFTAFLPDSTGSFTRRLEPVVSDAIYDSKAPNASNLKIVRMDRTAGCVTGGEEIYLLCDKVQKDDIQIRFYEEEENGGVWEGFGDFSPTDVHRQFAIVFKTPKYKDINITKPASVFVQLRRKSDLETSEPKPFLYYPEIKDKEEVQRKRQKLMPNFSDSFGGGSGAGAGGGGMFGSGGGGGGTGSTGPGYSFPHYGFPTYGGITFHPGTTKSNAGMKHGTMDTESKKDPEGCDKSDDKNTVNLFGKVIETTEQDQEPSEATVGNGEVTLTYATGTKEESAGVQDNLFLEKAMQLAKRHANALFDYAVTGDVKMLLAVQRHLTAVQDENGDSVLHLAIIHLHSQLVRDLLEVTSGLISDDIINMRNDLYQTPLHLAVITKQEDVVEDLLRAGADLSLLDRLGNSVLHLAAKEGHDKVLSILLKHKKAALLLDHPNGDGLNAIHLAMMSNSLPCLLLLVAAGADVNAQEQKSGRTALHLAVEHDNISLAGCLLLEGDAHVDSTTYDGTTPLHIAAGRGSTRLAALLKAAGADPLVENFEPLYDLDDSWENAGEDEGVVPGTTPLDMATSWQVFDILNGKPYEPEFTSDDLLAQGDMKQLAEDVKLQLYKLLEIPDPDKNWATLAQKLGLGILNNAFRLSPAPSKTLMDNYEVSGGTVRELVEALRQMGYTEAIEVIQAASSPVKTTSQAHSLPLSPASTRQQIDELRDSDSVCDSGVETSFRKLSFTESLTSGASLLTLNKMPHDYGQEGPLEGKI
Sequence of Signal transducer and activator of transcription 3 (Homo sapiens) (P40763 whole entry, looked up): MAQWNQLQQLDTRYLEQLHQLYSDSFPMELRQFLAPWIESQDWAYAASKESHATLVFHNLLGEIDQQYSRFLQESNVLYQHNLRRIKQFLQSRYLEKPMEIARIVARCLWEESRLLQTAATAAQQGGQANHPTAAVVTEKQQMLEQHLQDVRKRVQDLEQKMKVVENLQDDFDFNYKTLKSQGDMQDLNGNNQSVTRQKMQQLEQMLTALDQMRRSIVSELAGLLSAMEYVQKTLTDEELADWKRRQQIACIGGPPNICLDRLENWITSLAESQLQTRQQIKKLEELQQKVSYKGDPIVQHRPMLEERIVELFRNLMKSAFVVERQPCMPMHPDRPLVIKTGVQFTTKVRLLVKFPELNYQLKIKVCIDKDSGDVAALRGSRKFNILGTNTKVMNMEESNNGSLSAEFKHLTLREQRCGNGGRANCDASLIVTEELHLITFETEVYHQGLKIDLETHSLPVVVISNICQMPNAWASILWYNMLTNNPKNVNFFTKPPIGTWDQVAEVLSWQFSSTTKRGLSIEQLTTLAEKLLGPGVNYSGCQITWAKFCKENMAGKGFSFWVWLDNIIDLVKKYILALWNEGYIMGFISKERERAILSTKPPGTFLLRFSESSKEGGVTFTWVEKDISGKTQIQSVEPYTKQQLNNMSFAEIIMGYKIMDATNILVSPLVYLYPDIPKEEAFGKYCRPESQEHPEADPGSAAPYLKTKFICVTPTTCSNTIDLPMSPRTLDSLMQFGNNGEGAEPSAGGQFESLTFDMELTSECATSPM

O=C(O)CN(CC(=O)O)CC(=O)O
inactive: [1] | [2] | MYC, MYC (gene 4609) | [3] | [4] | [5] | [6] | [7] | [8] | [9] | [10] | [11] | [12] | [13] | [14] | [15] | [16] | [17] | TIMP1, TIMP1 (gene 7076) | [18]

CN(C)CCCN(C)CCCN(C)C
inactive: [1] | [2] | MYC, MYC (gene 4609) | [3] | [4] | [5] | [6] | [7] | [8] | [9] | [10] | [11] | [12] | [13] | [14] | [15] | [16] | [17] | TIMP1, TIMP1 (gene 7076) | [18]

N[C@@H](Cc1c[nH]c2ccccc12)C(=O)O
inactive: [1] | [2] | MYC, MYC (gene 4609) | [3] | [4] | [5] | [6] | [7] | [8] | [9] | [10] | [11] | [12] | [13] | [14] | [15] | [16] | [17] | TIMP1, TIMP1 (gene 7076) | [18]

NCCOCCOCCN
inactive: [1] | [2] | MYC, MYC (gene 4609) | [3] | [4] | [5] | [6] | [7] | [8] | [9] | [10] | [11] | [12] | [13] | [14] | [15] | [16] | [17] | TIMP1, TIMP1 (gene 7076) | [18]

CC1=C(C)S(=O)(=O)CCS1(=O)=O
active: [1] 75.2 µM | MYC, MYC (gene 4609) 72.6 µM | [6] 74.4 µM | [8] 82.1 µM | [9] 62 µM | [11] 65.7 µM | [14] 88.2 µM | [16] 50 µM
inactive: [2] | [3] | [4] | [5] | [7] | [10] | [12] | [13] | [15] | [17] | TIMP1, TIMP1 (gene 7076) | [18]

CCCCCCCC(=O)OC
active: [7] 12.2 µM
inactive: [1] | [2] | MYC, MYC (gene 4609) | [3] | [4] | [5] | [6] | [8] | [9] | [10] | [11] | [12] | [13] | [14] | [15] | [16] | [17] | TIMP1, TIMP1 (gene 7076) | [18]

CCOCCOCCO
inactive: [1] | [2] | MYC, MYC (gene 4609) | [3] | [4] | [5] | [6] | [7] | [8] | [9] | [10] | [11] | [12] | [13] | [14] | [15] | [16] | [17] | TIMP1, TIMP1 (gene 7076) | [18]
